aSyn UTR act: Activators via SNCA 5'UTR binding, MLPCN. alpha-synuclein 5'UTR reporter, activators screen. activity score, % (tested at 7.5 µM), hits read low. 7.1% of 300,000 active; in the data active means activity score below about -60%
* marks the source's active call; other numbers are inactive results. These entries were drawn from the full list.

SMILES | aSyn UTR act
Cc1ccc(-n2nc(C)c(NC(=O)CCl)c2C)cc1C | -220*
c1ccc2c(-c3csc(-c4ccncc4)n3)c[nH]c2c1 | -141*
Cc1ccc(NC(=O)c2c(O)c3ccccc3n(C)c2=O)nc1 | -98*
CCOc1ccc(/C=N/N2C(C)CCCC2C)cc1 (stereo not drawn) | -77*
COc1cccc(C(=O)/C=C/Nc2ccc(NC(C)=O)cc2)c1 | -125*
O=C(Nc1cccc(-c2csc(Nc3ccc(Cl)cc3)n2)c1)c1cccc(C(F)(F)F)c1 | -71*
O=C(Nc1ccc2nc3n(c(=O)c2c1)CCCC3)c1cccc([N+](=O)[O-])c1 | -103*
Cc1ccc(N/C=C2/Sc3ccccc3NC2=O)cc1 | -175*
CCC(=O)Nc1ccc(-c2csc(C)n2)cc1 | -81*
CCCCCCCCCCOC(=O)Cn1c(COc2ccc(Cl)cc2)[n+](C)c2ccccc21 | 83
O=C(Nc1ccc2c(c1)OCO2)N1CCCC1 | -88*
Cc1ccc(NC(=O)C2=C(O)CCn3c2nc2ccccc23)cc1 | -131*
Nc1cccc(C(=O)OCC(=O)c2ccccc2)c1 | -86*
CC(C(=O)N1CCCCC1)n1sc2ccccc2c1=O (stereo not drawn) | -134*
Cc1cc(/C=C(/C#N)C(=O)Nc2ccccc2)c(C)n1-c1cccnc1 | -160*
CCCOc1ccc(NC(=O)c2cc3cc(C)ccc3[nH]2)cc1 | -71*
N#C/C(=C\c1ccc(N2CCOCC2)cc1)c1ccccc1 | -132*
COCCCNC(=O)COc1ccc(Br)cc1Cl | -146*
C=CCNC(=O)c1ccc2c3n(nc2c1)-c1ccc(Cl)cc1CO3 | -127*
N/C(=N\OC(=O)c1ccco1)c1ccccc1 | -275*
N#C/C(=C\c1ccc([N+](=O)[O-])cc1)c1ccccn1 | -121*
Cc1ccc(O)c(C(=O)/C=C/c2ccc3c(c2)OCCCO3)c1 | -188*
COc1ccc(CNC(=O)CSc2ccsc2[N+](=O)[O-])cc1 | -117*
c1ccn2cc(CSC3=NCCS3)nc2c1 | -118*
Cc1cc(C)nc(Nc2n[nH]c(-c3cccc4ccccc34)n2)n1 | -88*
SMILES | aSyn UTR act
CCOc1ccc(C(=O)COC(=O)c2c(-c3ccccc3)noc2C)cc1 | -63*
O=C(CCC1CCCCC1)Nc1ccccc1O | -163*
COc1ccccc1C(=O)Nc1ccccc1SC(=O)c1ccccc1OC | -112*
O=C(Nc1ccc(N2CCOCC2)cc1)Nc1ccc(Cl)c(Cl)c1 | -139*
Cc1ccc(-c2cn(-c3ccccc3)c(=S)[nH]2)cc1C | -94*
Cc1cccc(Nc2ccc([N+](=O)[O-])cn2)c1 | -87*
CCOC(=O)c1c(C)[nH]c(C(=O)NNC(=O)c2ccccc2)c1C | -67*
CC(C)(C)c1ccc(C(=O)NNC(=O)C2CCCCC2)cc1 | -64*
O=C(Nc1ccc2nsnc2c1)NC1CCCCC1 | -197*
COc1cc(OC)cc(C(=O)Nc2cccc(-c3ccc(N4CCOCC4)nn3)c2)c1 | -85*
Cc1occc1C(=O)Nc1cc(C(C)(C)C)on1 | -101*
COC(=O)Cn1c(SCc2ccccc2)nc2ccccc21 | -166*
O=C(Oc1ccc(-c2ccccc2)cc1)N1CCCCC1 | -169*
CCc1cc2c(SCC(=O)c3ccccc3)ncnc2s1 | -122*
CCN(c1ccccc1)S(=O)(=O)c1ccc(Oc2ccc(-n3ccnc3)cc2)nc1 | 103
Cc1onc(-c2c(F)cccc2Cl)c1C(=O)O/N=C(\N)c1ccc([N+](=O)[O-])o1 | -80*
CCCC(=O)N1CCc2cc(-c3nc(N)sc3C)ccc21 | -208*
COc1ccc(C(=O)O/N=C(\N)c2ccccc2)cc1 | -82*
O=C(/C=C/c1ccc([N+](=O)[O-])s1)N1CCCC1 | -102*
O=C(c1ccccc1)c1c[nH]c2cc3c(cc2c1=O)OCCO3 | -67*
O=C(N/N=C/c1cc(Br)ccc1O)c1cccc(N2CCCC2=O)c1 | 68
CN1CCN(Cc2nc(N)nc(Nc3ccc4c(c3)OCCO4)n2)CC1 | -91*
Nc1nnc(CC(=O)N/N=C/c2cccc(OCCOc3ccccc3)c2)s1 | -120*
Cc1ccc(Oc2ccc(/C=N/O)cn2)cc1 | -83*
O=C(Nc1ccc(Br)cn1)c1cccc(-c2cc3ccccc3oc2=O)c1 | -112*
SMILES | aSyn UTR act
c1ccc(COc2ccc(OCCCNC3CCCC3)cc2)cc1 | -70*
O=C(/C=C/c1cccs1)NC(=S)NNC(=O)c1ccccc1O | 103
O=C(Oc1c(-c2ccccc2)c(=O)n2c3c(cccc13)CC2)c1cccc([N+](=O)[O-])c1 | 77
CC(/C=C1\SC(=O)N(CCCC(=O)O)C1=O)=C\c1ccccc1 | 103
COc1ccccc1-c1noc(-c2cccs2)n1 | -236*
O=C(CSCCO)Nc1ccc(C23CC4CC(CC(C4)C2)C3)cc1 | -66*
COc1ccccc1N1CCN(C2=Nc3cccc4cccc2c34)CC1 | -181*
Fc1ccccc1NC(=S)N/N=C/c1ccccc1Br | -248*
Cc1ccc(NC(=O)N2CCc3ccccc3C2)c(C)c1 | -76*
Cc1ccc(-n2ncc(C(=O)Nc3cc(Cl)cc(Cl)c3)c2C2CCNCC2)cc1C | 93
CC(=O)c1cccc(N=Nc2c(C)[nH]c3ccccc23)c1 | -150*
COc1cc2ccccc2cc1C(=O)Nc1ccc(Br)cn1 | -175*
Cc1ccc(C(=O)Nc2nc3ccccc3n2CCN2CCCC2)cc1 | -76*
CN1CCN(c2ccc(-c3ccnn3C(=O)Nc3cccc(C(F)(F)F)c3)cc2)CC1 | -114*
O=C(COc1ccccc1)NCCSc1ccccc1 | -99*
N#C/C(=C\c1cccs1)C(=O)Nc1ccccn1 | -75*
C=C1c2ccccc2NC(=S)N1Cc1ccc2c(c1)OCO2 | -99*
O=C(Nc1cccc(Cl)c1)c1cnc[nH]1 | -87*
Cc1cccnc1NC(=O)c1cc2ccccc2oc1=O | -200*
Cc1sc2c(c1C)CN(CCN1CCOCC1)CN2C(=O)c1ccccc1 | -82*
O=[N+]([O-])c1ccc2oc(-c3ccccc3)nc2c1 | -236*
COc1ccccc1-c1cnn2c(NCc3ccccc3)cc(C)nc12 | -75*
Cc1oc2c(c1C(=O)O)C(=O)c1ccccc1C2=O | -62*
Cc1ccccc1CSc1nnc(-c2ccncc2)o1 | -86*
CCCC(=O)Nc1sc2c(c1C#N)CCCCC2 | -167*
SMILES | aSyn UTR act
C/C(=N/NC(=O)c1ccccc1)c1ccc(NC(=O)C(F)(F)F)cc1 | -69*
Cc1occc1C(=O)N/N=C/c1cccc2ccccc12 | -200*
O=C(c1ccc(CS(=O)Cc2ccccc2Cl)o1)N1CCN(c2ccccn2)CC1 (stereo not drawn) | -85*
O=C(Oc1ccc2cc(Br)ccc2c1)N1CCCCCC1 | -169*
Cc1ccc(C(=O)N/C(=C\c2ccc(-c3ccc(Br)cc3)o2)C(=O)NCCCN(C)C)cc1 | 100
O=C(Nc1ccc2c(c1)OCO2)C1COc2ccccc2O1 (stereo not drawn) | -177*
COc1cccc2c1C(=O)c1ccc3ccccc3c1C2=O | -141*
Clc1ccccc1/C=N/Nc1cc(N2CCOCC2)ncn1 | -151*
COc1ccccc1Oc1ncnc2c1cnn2-c1ccccc1 | -115*
Cc1ccc2nc(SCC(=O)c3ccc(Cl)s3)[nH]c2c1 | -66*
COC(=O)/C(=C1/Oc2ccc(C(C)(C)C)cc2S1)C(F)(F)F | -224*
S=C(Nc1ccc(Nc2ccccc2)cc1)NN1CCOCC1 | -99*
Cc1[nH]n(-c2ccc(Cl)cc2)c(=O)c1C=Nc1ccc(S(=O)(=O)N2CCOCC2)cc1 | -69*
O=C(NCc1csc(-c2cccs2)n1)C1CCCCC1 | -67*
Cc1cc(/C=N/NC(=O)c2cccc(F)c2)c(C)n1-c1ccccc1 | -152*
CC(=O)Nc1ncnc2c1c(-c1ccc(Cl)cc1)nn2C(C)(C)C | 53
